“And” between values parts separate entries of the source, which are not always exact repeats. Equal values may be shown once. The campaign covered roughly 300,000 compounds. About 37,000 (12%) were called active. Cut-off read from the data, not from the text of the source: active = max response mostly above about 13% (no sharp cut-off); inactive = mostly below about 14%. The full list was thinned out, with actives kept by preference.
Experiment: Cycloheximide Counterscreen for Small Molecule Inhibitors of Shiga Toxin; note: read at 38.3 µM for the half of the compounds with a filed dose; 0% is about no effect
Settings: cell reporter, cycloheximide protein synthesis inhibition counterscreen; stronger effect = higher value

Q: With `CCCOc1ccc(Cn2ccnc2)cc1[N+](=O)[O-]` as the molecule, how does the max response read?
A: Its max response is 6.93% (inactive).

Q: Which max response does the source give for `COc1ccc(NC(=O)CN(C)C(=O)CNC(=O)C2CCCCC2)cc1` here?
A: Its max response is 4.44% (inactive).

Q: For `Cc1cccc(-n2cc(CN3CCN(C(=O)c4ncn[nH]4)CC3)c(-c3cccc(F)c3)n2)c1`, which max response is on record?
A: Its max response is 20.6% (active).

Q: Which max response does the source give for `Cc1nnc(SCc2cccc(Cl)c2)n(N)c1=O` here?
A: The max response was 8.39% (inactive).

Q: With `C/[N+]([O-])=C\c1ccc([N+](=O)[O-])o1` as the molecule, how does the max response read?
A: The max response was 8.46% (inactive).

Q: For `COc1cc(/C(=C/c2ccccc2)c2ccccc2)c2c(c1)oc1ccccc12`, which max response is on record?
A: The max response was -1.79% (inactive).

Q: With `O=C(NCCc1ccccc1)C(=O)NCC1OCCN1S(=O)(=O)c1cccs1` (centres undefined) as the molecule, how does the max response read?
A: Its max response is 8.94% (active).

Q: For `Cn1ccc(=Nc2ccc(NC(=O)c3ccc(N=c4ccn(C)c5ccc([N+](=O)[O-])cc45)cc3)cc2)cc1`, which max response is on record?
A: The max response was -1.72% (inactive).

Q: Which max response does the source give for `O=C(CSCc1c(F)cccc1Cl)NCC1CCCO1` (centres undefined) here?
A: The max response was 13.1% (inactive).

Q: With `O=C(O)Cc1csc(-c2cccc(Oc3ccccc3)c2)n1` as the molecule, how does the max response read?
A: The max response was -1.21% (inactive) and 2.4% (inactive).

Q: Which max response does the source give for `CN(Cc1ccccc1)S(=O)(=O)c1nnc(NC(=O)c2ccccc2F)s1` here?
A: Its max response is -3.23% (inactive).

Q: Which max response does the source give for `Cc1ccccc1N1CCN(Cc2nc(Cc3ccccc3F)no2)CC1` here?
A: The max response was -1.36% (inactive).

Q: For `O=C(Nc1cnccn1)c1cccnc1`, which max response is on record?
A: The max response was -3.29% (inactive).

Q: For `Cc1cc(C)cc(NC(=S)NCCc2c[nH]c3ccccc23)c1`, which max response is on record?
A: Its max response is -3.82% (inactive).

Q: With `COc1cccc(/C=N\Nc2nncc(-c3ccccc3)n2)c1` as the molecule, how does the max response read?
A: The max response was 6.58% (inactive).

Q: Which max response does the source give for `COc1ccccc1-n1cnc2cc(C(=O)NCC3CCCO3)ccc21` (centres undefined) here?
A: The max response was -2.15% (inactive).

Q: For `c1ccc2c(c1)CCc1snnc1-2`, which max response is on record?
A: Its max response is -1.75% (inactive).

Q: For `O=C(CNCc1ccc(Cl)cc1)Nc1cccc(C(=O)O)c1`, which max response is on record?
A: Its max response is -7.34% (inactive).

Q: For `Cc1cccc(C(=O)Nc2ccc(C(=O)N/N=C/c3cccc(C)n3)cc2)c1`, which max response is on record?
A: Its max response is 5.54% (inactive).

Q: Which max response does the source give for `COC(=O)c1sc(NC(=S)NC(=O)c2ccc(C)cc2)nc1C` here?
A: The max response was 9.32% (inactive).

Q: Which max response does the source give for `COC(=O)c1cc(S(=O)(=O)Nc2ccc(C)c(F)c2)c[nH]1` here?
A: Its max response is 1.38% (inactive).

Q: With `COc1c(O)c2c(=O)cc(OC)c3c4c(OC)cc(=O)c5c(O)c(OC)c6c(c(c1C[C@@](C)(O)[C@H]6C(C)=O)c23)c54` as the molecule, how does the max response read?
A: The max response was 2.19% (inactive).

Q: Which max response does the source give for `CCOc1ccc(N(C)S(=O)(=O)c2cnc[nH]2)cc1` here?
A: Its max response is -3.61% (inactive).

Q: Which max response does the source give for `CC(C)=CCc1c(O)c(CC=C(C)C)c2occ(-c3ccc(O)cc3)c(=O)c2c1O` here?
A: Its max response is 10.9% (active).

Q: Which max response does the source give for `COc1ccccc1CCCNC(=O)C1CCC(=O)N(CCN2CCOCC2)C1` (centres undefined) here?
A: The max response was -2.68% (inactive).

Q: For `COc1ccc(-c2cc(C(=O)NCCCn3ccnc3)no2)cc1`, which max response is on record?
A: The max response was 19.9% (active).

Q: For `CCCCOc1ccc(-c2ncc(C(=O)OCC)c(N)n2)cc1`, which max response is on record?
A: The max response was 42.2% (active).

Q: For `Cc1ccc(NC(=O)COC(=O)C2C3CC4OC(=O)C2C4C3)cc1Cl` (centres undefined), which max response is on record?
A: The max response was 6.04% (inactive).

Q: Which max response does the source give for `CSCCC(=O)N1CCCC(CNC(=O)c2ccccc2Cl)C1` (centres undefined) here?
A: The max response was -3.24% (inactive).

Reference: PubChem BioAssay AID2314 (National Center for Advancing Translational Sciences (NCATS), 2010)
